Compound activity (PubChem BioAssay)
SW480 rereplic = inducers of DNA re-replication in SW480 colon cancer cells. SW480 DNA re-replication, Hoechst DNA content imaging, 48 h. Potency, µM (doses to about 46.1 µM), without a hit: at the top dose re-replication activation, usual class: activators. 340,000 compounds, 1.8% hits. AID 624297; note: % of control where 0% means no effect; nearly all actives have a fitted effect of over 55% in size
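Image-based read-out: total Hoechst fluorescence of nuclei (405 nm excitation, 500-530 nm emission), with hits raising the fraction of high-intensity nuclei. SW480 colon cells incubated 48 hr with compounds at 37 C.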
KB-V1 MDR tox = kills drug-selected multidrug resistant KB-V1 cells | KB-V1 MDR cells viability, CellTiter-Glo, 72 h | Potency, µM (series often up to 46.1 µM), usual class: cytotoxic | 400,000 compounds, 3.4% hits | AID 1347076; note: % is set by controls: 0 for no effect and ±100 for the full control effect; nearly all actives have a fitted effect of over 60% in size
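Compound-treated KB-V1 multidrug-resistant cells, 72 h, 37 degrees C; viability by CellTiter-Glo. Fitted qHTS curves give the values.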
KB-3-1 cytotox = KB-3-1 parental cell cytotoxicity; AID 1347075; Potency, µM (top dose mostly 46.1 µM), actives largely listed as cytotoxic; 400,000 compounds, 1.4% hits; KB-3-1 viability, CellTiter-Glo ATP luminescence, 72 h; note: % is set by controls: 0 for no effect and ±100 for the full control effect; nearly all actives have a fitted effect of over 60% in size
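KB-3-1 cells, DMEM (no phenol red) + 10% FBS; compound by pin transfer, 72 h, 37 °C. Readout: CellTiter-Glo luminescence after 10 min. Data normalized, curve-fitted.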
MCF10A rerep = DNA re-replication induction in MCF 10a cells; Potency, µM (highest dose often 46.1 µM), without a hit: at the highest dose activity, positive = re-replication, usual class: activators; MCF 10A DNA re-replication, Hoechst nuclear intensity, 48 h; 350,000 compounds, 2.9% hits; note: % of control where 0% means no effect; nearly all actives have a fitted effect of over 50% in size
ELG1 repair inh = inhibitors of ELG1-dependent DNA repair in HEK293T cells. Potency, µM (highest dose often 46.1 µM), inactives show top-dose activity change, negative = inhibition, actives largely listed as inhibitors. AID 504467. 330,000 compounds, 2.3% hits. HEK293T ELG1-luciferase reporter, luminescence, 16 h; DNA damage induced by 5-fluorouridine; note: % is set by controls: 0 for no effect and ±100 for the full control effect; nearly all actives have a fitted effect of over 55% in size
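Quantitative HTS, concentration-response format. 2,000 cells/well co-treated with 5-fluorouridine and compound, 16 hr in 5% CO2 at 37 °C; ONE-Glo luminescence read after 30 min.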
Active calls of the source: *; i = inactive; ? = inconclusive; · = no result given; ! = a repeat was not active. In the library only some 8.1% were active in any assay of this set; here they are far more common. Calls come from the whole dose curve; as a rule, active = well fitted curve in the direction sought with a large enough effect; inconclusive = small, poorly fitted or top-dose-only effect, or another doubt; inactive = no such curve, though single readings can be large; an effect the other way counts as inactive or inconclusive. Potency is the fitted concentration of half-maximal effect.

SMILES	SW480 rereplic	KB-V1 MDR tox	KB-3-1 cytotox	MCF10A rerep	ELG1 repair inh
O=C(NCCCn1ccnc1)c1cc(-c2cccs2)on1	3.9%	14.6µM*	14.6µM*	15.0%	?
Cc1ccc(N2CC(C(=O)OCC(=O)Nc3cc(C)on3)CC2=O)c(C)c1 (centres undefined)	-8.4%	i	i	9.2%	3.2%
CC(=O)N1CCN(c2ccc(NC(=O)c3ccc4c(c3)OCCO4)cc2)CC1	2.9%	i	i	5.8%	1.9%
COc1cccc(CNC(=O)C2CCCN(S(=O)(=O)c3cnc[nH]3)C2)c1 (centres undefined)	-0.9%	i	i	18.7%	0.6%
COCCN1C=C(C(=O)OC)C(c2ccc(Cl)cc2)C(C(=O)OC)=C1	9.2µM*	i	i	16.4µM*	-7.8%
Cc1ccc(S(=O)(=O)N(C)C)cc1NC(=S)NC12CC3CC(CC(C3)C1)C2	4.4%	i	i	?	?
CN1/C(=C\C(=O)c2cccc(S(=O)(=O)N3CCCCC3)c2)C(C)(C)c2ccccc21	?	i	i	?	18.4µM*
O=C(c1ccc(Cl)c(S(=O)(=O)N2CCCCC2)c1)N1CCN(c2ccccc2)CC1	0.5%	·	·	4.8%	?
CCOC(=O)C1CCN(CC(=O)c2ccc(O)c(C)c2O)CC1	29.9%	i	i	-1.4%	8.5%
CN(C)c1ccc(/C=C/c2ccc3ccccc3[n+]2C)cc1	2.31µM*	?	0.326µM*!	?	?
Oc1ccc(C=NNc2ccccn2)c(O)c1	?	i	?	16.4µM*	·
CCCC(=O)N/C(N)=N/c1nc(C)c2cc(C)ccc2n1	-0.8%	i	18.4µM*	10.2%	?
COc1ccccc1C(=O)N/C(=C\c1cn(C)c2ccccc12)C(=O)NCCN1CCOCC1	·	i	i	·	·
CCC(=O)N1N=C2CC(C)(C)OCC2C1c1ccccc1 (centres undefined)	-0.7%	i	i	-2.8%	12.4%
Fc1ccc(/C=C/c2ccc3ccccc3n2)cc1	·	i	11.6µM*	·	·
COc1ccc(NC(=O)CN(C)CC(=O)NC2CCC(C)CC2)cc1 (centres undefined)	2.2%	20.6µM*	i	-3.6%	11.6%
c1ccc(COC2COC3C(OCc4ccccc4)COC23)cc1 (centres undefined)	-1.3%	i	i	10.0%	·
CCn1c(COc2ccc(C)cc2)nnc1SCc1nc2ccccc2[nH]1	1.5%	2.59µM*	i	21.9%	?
O=C1c2ccccc2-n2c1nc1ccccc1c2=O	1.16µM*	?	?	8.1%	?
COc1ccc(-n2nc3c(c2NC(=O)c2c(-c4ccccc4Cl)noc2C)CS(=O)(=O)C3)cc1	3.0%	9.2µM*	i	7.3%	-0.5%
CSc1ccc(/C=C/C(=O)c2ccc(NC(=O)C(C)C)cc2)cc1	?	?	?	?	-5.1%
O=C(NCCCN1CCOCC1)c1cc(-c2cccs2)on1	-9.0%	i	i	7.4%	?
COc1ccc(OC)c(/C=N/NC(=O)c2cc3c(OC)cc(OC)cc3[nH]2)c1	5.4%	i	i	?	20.6µM*
Cc1csc2nc(O)c(C(=O)NCCCc3ccccc3)c(=O)n12	-0.6%	16.4µM*	?	1.1%	?
Cc1nnsc1C(=O)NNC(=O)c1ccc(C(F)(F)F)cc1	-66.0%	i	i	-4.1%	?
SMILES	SW480 rereplic	KB-V1 MDR tox	KB-3-1 cytotox	MCF10A rerep	ELG1 repair inh
CCOC(=O)N1CCN(C(=O)Cc2c(C(=O)O)n(C)c3ccccc23)CC1	-32.2%	i	i	0.1%	-6.5%
Cc1ccc(NS(=O)(=O)c2ccc(NC(=O)c3ccc(Br)o3)cc2)c(C)c1	4.2%	18.4µM*	20.6µM*	?	?
CCC(=O)Nc1ccc(S(=O)(=O)N2CCC(c3nc4ccccc4[nH]3)CC2)cc1	-6.1%	i	i	5.9%	18.3µM*
CN(C)c1ccc(/C=C/c2ccc3c4ccccc4ccc3[n+]2-c2ccccc2)cc1	0.9%	9.2µM*	0.291µM*	?	1.46µM*
O=C(c1ccco1)N1CCN(S(=O)(=O)c2ccc(S(=O)(=O)NC3CC3)cc2)CC1	8.5%	i	i	1.4%	-1.2%
O=C(NCc1ccncc1)C(=O)NCC(c1ccco1)N1CCN(c2ccccc2F)CC1 (centres undefined)	-3.6%	2.31µM*	i	-2.9%	?
COC(=O)c1cc(-c2ccc(C)o2)nc2ccccc12	16.4µM*	?	i	23.1µM*	0.0%
O=C(/C=C/Nc1cccc(C(F)(F)F)c1)c1ccc(Oc2ncccn2)cc1	-36.2%	20.6µM*	i	-0.4%	23.1%
Cc1ccc(-c2nnc(Nc3ccc(Cl)cc3)c3ccccc23)cc1S(=O)(=O)N1CCOCC1	·	i	i	·	·
O=C(Nc1ccccc1N1CCCCC1)c1cc(S(=O)(=O)N2CCOCC2)ccc1F	15.6%	?	?	11.6µM*	-23.7%
N#CC1=C(N)Oc2cc(N)ccc2C1c1ccc(F)cc1 (centres undefined)	?	i	?	?	?
COc1cc(OC)cc(C(=O)N[C@H](C(=O)Nc2nc(-c3cc(OC)ccc3OC)cs2)C(C)C)c1	26.9%	i	i	-2.8%	20.6µM*
CN(c1ccccc1)S(=O)(=O)c1cc(C(=O)N2CCN(c3ccccn3)CC2)ccc1Cl	-3.9%	23.1µM*	?	7.4%	14.6µM*
COc1ccc(N2CCN(Cc3nc(N)nc(Nc4ccc(C)c(Cl)c4)n3)CC2)cc1	?	5.17µM*	i	?	13µM*
CC(OC(=O)c1ccc(O)cc1)C(=O)Nc1ccc(Oc2ccccc2)cc1 (centres undefined)	?	i	i	?	-2.1%
N#C/C=C/N1CCN(C(=O)c2ccco2)CC1	-10.0%	i	i	-0.2%	17.7%
CCN(CC)C(=O)Cn1cc(S(=O)(=O)CC(=O)NCc2ccccc2)c2ccccc21	-1.6%	i	i	-2.9%	8.4%
c1ccc(-c2nnc(SCc3nc4ccccc4[nH]3)n2Cc2ccco2)nc1	2.8%	2.59µM*	i	11.2%	?
Cc1cc(C)n(S(=O)(=O)c2cc(Cl)ccc2Cl)n1	-4.0%	i	i	6.8%	-13.6%
CCCCCOc1ccc(/C(C)=N/NC2=NCCN2)cc1	?	i	i	20.3%	-13.1%
Cc1[nH]nc(N=CC2=C(O)CC(c3ccco3)CC2=O)c1-c1ccccc1 (centres undefined)	-5.4%	16.4µM*!	i	8.0%	-22.8%
CC(=O)c1ccc(S(=O)(=O)Nc2ccc(-c3ccc(N4CCCCCC4)nn3)cc2)cc1	·	i	i	·	·
Cc1ccc(NS(=O)(=O)c2cccc(C(=O)NC3CCN(Cc4ccccc4)CC3)c2)cc1	2.9%	?	?	?	·
Cc1cccc(NC(=S)NC(=O)CCc2ccccc2)c1	-4.7%	i	i	?	18.8%
C/C(=C\c1ccccc1)C(=O)Nc1nc2ccc([N+](=O)[O-])cc2s1	-5.4%	i	i	2.5%	?
